Laboratory results: the supplement of paper PMC6555819

How the values were obtained:
Assay in all cases: PBM binding z-score (relative to random genomic background probes); higher = stronger binding; sequences stand for … in GC…GCGATTGACAGCGTAGAATGAAGG
[1] = test system: PPARg:RXRa DBDmut IVT, anti-RXR (DBD mutation: RXRa K156A/R161A, NR concentration 270 nM, RXRa partner concentration 90 nM)
Method in brief: (§1)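 Binding z-scores take random background probes as their reference. They come from custom Agilent 4×180K protein-binding microarrays incubated 1 h with ligand-free nuclear receptor dimers, with antibodies against each partner (one per run) detecting binding. Scanned fluorescence was regression-normalized.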

[2] = test system: PPARg:RXRa IVT, anti-PPARg (NR concentration 270 nM, RXRa partner concentration 90 nM)
Method in brief: as §1

[3] = test system: PPARg DBDmut:RXRa IVT, anti-PPARg (DBD mutation: PPARg1 K132A/R137A, NR concentration 270 nM, RXRa partner concentration 90 nM)
Method in brief: as §1

[4] = test system: PPARg DBDmut IVT, anti-PPARg (DBD mutation: PPARg1 K132A/R137A, NR concentration 270 nM)
Method in brief: as §1

[5] = test system: PPARg homodimer (NR concentration 180 nM)
Method in brief: as §1

[6] = test system: PXR:RXRa (NR concentration 270 nM, RXRa partner concentration 90 nM)
Method in brief: as §1

[7] = test system: PXR homodimer (NR concentration 270 nM)
Method in brief: as §1

[8] = test system: RARa:RXR (NR concentration 270 nM, RXRa partner concentration 90 nM)
Method in brief: as §1

[9] = test system: RARa homodimer (NR concentration 270 nM)
Method in brief: as §1

[10] = test system: RARb:RXRa (NR concentration 270 nM, RXRa partner concentration 90 nM)
Method in brief: as §1

[11] = test system: RARb homodimer (NR concentration 270 nM)
Method in brief: as §1

[12] = test system: RARg:RXRa (NR concentration 270 nM, RXRa partner concentration 90 nM)
Method in brief: as §1

[13] = test system: RARg homodimer (NR concentration 270 nM)
Method in brief: as §1

[14] = test system: RXRa DBDmut IVT, anti-RXR (DBD mutation: RXRa K156A/R161A, NR concentration 90 nM)
Method in brief: as §1

[15] = test system: RXRa homodimer (NR concentration 180 nM)
Method in brief: as §1

[16] = test system: THRa:RXRa (NR concentration 90 nM, RXRa partner concentration 90 nM)
Method in brief: as §1

[17] = test system: THRa homodimer (NR concentration 90 nM)
Method in brief: as §1

[18] = test system: VDR homodimer (NR concentration 270 nM)
Method in brief: as §1

Sequence	PBM binding z-score [1]	PBM binding z-score [2]	PBM binding z-score [3]	PBM binding z-score [4]	PBM binding z-score [5]	PBM binding z-score [6]	PBM binding z-score [7]	PBM binding z-score [8]	PBM binding z-score [9]	PBM binding z-score [10]	PBM binding z-score [11]	PBM binding z-score [12]	PBM binding z-score [13]	PBM binding z-score [14]	PBM binding z-score [15]	PBM binding z-score [16]	PBM binding z-score [17]	PBM binding z-score [18]
CGCGAAAGGTCGTGCTCAGGTGAGTATACCAAAC	0.794	1.92	0.376	-0.142	2.14	3.61	0.0719	4.63	0.019	4.18	3.1	5.55	4.27	2.19	5.98	4.17	1.26	1.18
GCTGGTAGGTCAGGTTGGTCAGCTAACGGGTACG	3.54	3.65	-0.271	0.163	1.32	0.581	0.431	0.986	0.462	3.16	2.87	2.48	3.76	0.0797	1.23	1.12	0.417	0.965
TCGAGTAGGTTAGGGGCCTTCAGAATGGCGTCGA	1.32	1.07	-0.729	-0.939	-0.145	-0.478	-0.829	-0.114	-1.13	0.24	-0.137	-0.483	-0.763	-0.0601	-0.143	-0.36	-0.629	-0.468
CTTCGGAGGACAACAGGAGGTCAGAGCTGCCAGA	0.0715	0.767	-2.3	-1.62	1.69	2.41	0.525	2.64	0.557	2.98	3.55	3.73	3.57	0.619	2.19	2.97	1.1	1.45
CGAACTCGGTCAAGGACAGTGAATCTCCGCACGC	3.2	2.25	-0.0732	-0.272	-0.336	0.0143	-0.196	0.378	-0.323	2.62	1.7	1.95	2.98	0.656	0.345	2.15	1.37	0.261
AAATGTAGGTTATCGGGTCATTCAGTTTGCGCAT	8.08	7.95	2.76	1.48	3	3.87	7.01	3.72	1.36	2.68	3.09	3.27	2.33	1.88	3.42	3.41	2.84	4
CCTTACGGTTCAAGGTTATAGCACGGGTGGTACG	-0.682	0.211	0.502	-0.14	1.49	2.28	1.34	2.24	1.14	1.73	1.39	1.69	1.21	2.6	2.38	2.15	1.41	3.31
ATATGTAGGTTGTCGGGTCATTCAGTTTGCGCAT	4.37	4.47	1.87	1.67	2.56	3.63	8.53	3.15	1.78	2.08	2.51	2.24	1.66	1.31	2.44	3.2	3.12	4.2
ATCGAGAGGTCGAGGTGAGTATAGAGAAAGGGAA	-0.102	1.75	0.955	0.168	0.817	1.9	-0.0163	2.63	-0.363	3.14	2.04	3.39	3.48	1.2	3.51	2.76	0.486	0.635
ACTATTAGTTGACTTAGGACAACCGATACGACGC	-0.129	0.214	1.42	1.67	1.07	0.411	0.511	0.675	0.875	0.665	0.766	0.732	1.04	0.853	0.557	2.12	1.88	0.342
AGTACAGGGTCATCGTAGGCCAGAGTACGCACAG	1.41	3.74	2.14	0.916	3.28	4.88	0.894	5.21	0.349	4.46	3.81	5.65	5.22	3.47	6.42	4.59	1.57	3.92
ACTAGCAGGCCAAGGGTCACTTAAGATTAGTCCG	1.3	3.66	0.182	-0.252	2.04	3.33	-0.0435	4.13	0.362	3.39	3.52	4.12	4.04	0.5	3.87	2.96	0.297	0.981
CGTCCAAGGTCAATGCTGGGTCAGTGAAAGCATT	3.06	3.71	-0.934	-0.907	4.17	4.66	1.2	5.52	0.99	5.31	4.74	7.34	6.47	3.12	4.97	4.28	2.52	2.62
CGAACTAGGTCATCCAGAACAGTGAATACATTGA	8.45	8.49	6.73	4.45	3.59	1.48	0.368	2.32	0.855	3.83	2.8	4.03	4.69	2.23	2.89	2.64	1.15	1.17
TCTTGTAGATCAATAGAGCTTAAGAAAGTGCGCT	1.24	0.112	-0.281	0.00059	-0.672	-0.158	-0.534	-0.251	-1.02	-0.557	-1.12	-0.405	-0.425	-0.034	-0.343	-0.676	-1.11	-0.773
CCTACTGGGCCACGAAAGCTCATTGATTCAGTGA	5.87	5.08	0.172	0.266	-0.477	-0.923	-0.798	-0.778	-0.375	-0.0436	-0.538	-0.286	0.00415	-0.605	-0.6	-0.523	-0.958	-0.935
TATACAGGGTCAAAGGCCAGCGTACGAATGTCGA	2.18	4.79	2.29	0.981	3.54	4.34	0.322	6.38	1.26	4.46	3.48	5.75	4.83	2.96	7.31	3.54	0.731	2.16
CGAACGAGGGCATGAGTTGACAGCAAATGCCGAT	2.75	2.11	-0.484	-0.439	0.454	0.679	0.0292	0.954	-0.609	2.21	0.912	1.52	1.6	2.28	0.957	1.45	-0.266	1.65
TCATATAGGTAAATGCTAAGTGAAAGTCCGATCT	4.03	2.11	0.478	0.946	0.521	0.632	0.372	0.974	0.763	0.453	0.0173	0.4	0.337	1.68	0.615	0.0115	-0.264	0.0364
CCGACTGGGGCACAAAGGTTACCATACCATCCGG	3.32	4.48	-0.0878	-1.02	0.929	1.58	0.126	2.57	0.061	2.31	2.64	2.34	1.92	-0.678	2.52	1.51	0.0239	0.375
CCAGACAGGTGAAAAGGTAACTCAGCCTCGATTA	1.6	1.25	-0.262	-0.729	1.18	0.509	0.481	1.45	1.21	1.43	1.49	1.96	0.973	0.272	1.52	0.971	0.514	-0.0428
CCTAGCAGGCCAATCTGGGTCACTTAAGGCTTGA	4.27	5.04	0.275	-0.588	1.03	1.16	-0.589	1.62	-0.727	1.55	2.26	1.07	1.19	-0.0983	0.84	3.93	0.596	0.132
CCGAGTGGGTTATGGGGCATTCAGGCAACGGTGA	1.23	2.29	-0.951	-0.669	0.384	-0.309	0.21	0.0956	0.0265	0.461	0.766	-0.124	-0.0615	-1.08	0.212	0.303	0.614	0.328
CCGACTGGAGCAGAAAGGTTACCATACCATCCGG	0.54	0.511	-0.716	-0.66	0.708	1.02	-0.102	2.11	-0.788	1.52	2.03	1.32	0.946	-0.179	1.8	0.977	-0.2	0.282
TCTTGTAGATCAGAAGGTTAAGAAAGCTGGCCAA	1.98	0.611	0.0732	-0.22	0.201	0.61	0.0531	0.924	0.498	1.07	1.17	0.818	0.198	0.89	1.31	0.538	-0.485	-0.118
AGAATGAGGTTATTAAGATCAGGGATTTGCGGTC	3.56	2.51	1.03	0.211	0.911	1.23	0.655	1.64	0.863	1.37	0.902	1.19	1.05	1.96	1.76	2.29	0.681	1.2
TCTCGGAGGACACGAAGGGCAGAGCTTTCCAGAG	1.13	0.0832	-0.999	-0.906	-0.399	-0.198	-0.159	-0.136	-1.15	1.97	1.42	0.796	1.71	0.216	-0.0528	1.33	0.123	-0.0061
CCTCGGGGGACAGAAGGTCAGAGCTGTCCGCTTT	0.436	1.38	1.67	-0.683	1.59	2.99	0.0976	3.08	-0.112	3.34	3.57	4.6	4.23	0.388	2.83	3.31	0.175	0.0933
CGAACAAGGGCATGAGTTGATAGCAAATGCCGAT	1.66	0.813	-0.522	-0.153	0.0917	-0.0332	-0.184	-0.0493	0.0122	2.02	0.58	1.12	1.42	1.3	0.715	0.492	-0.294	1.18
